This note sets out measurements from publication PMC3218832.

Targets include RELARELA (p65 homodimer) (Homo sapiens, UniProt Q04206 1-307); p50p50 homodimer (Homo sapiens, UniProt P19838 7-356); RELB subunit;p50 subunit (Homo sapiens;Homo sapiens, UniProt Q01201;P19838 120-401;7-356).
Holding throughout (assay): protein binding microarray; high values mean tight binding
Common to all, as to details: dsDNA, one strand shown

Another experiment addresses T1, p52p52 homodimer (Homo sapiens, UniProt Q00653 4-332).
T1 sequence: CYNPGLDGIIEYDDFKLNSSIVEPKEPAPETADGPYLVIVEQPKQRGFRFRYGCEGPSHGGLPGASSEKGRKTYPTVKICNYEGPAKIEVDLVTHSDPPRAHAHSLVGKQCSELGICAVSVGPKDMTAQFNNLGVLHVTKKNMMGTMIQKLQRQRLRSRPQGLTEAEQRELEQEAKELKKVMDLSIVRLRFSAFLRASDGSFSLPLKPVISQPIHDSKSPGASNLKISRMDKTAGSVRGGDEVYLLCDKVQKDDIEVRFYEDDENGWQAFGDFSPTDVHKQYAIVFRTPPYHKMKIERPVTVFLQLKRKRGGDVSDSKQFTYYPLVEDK

For experiment [1], the target named is RELA (p65) subunit of heterodimer;p50 subunit (Homo sapiens;Homo sapiens, UniProt Q04206;P19838 1-307;7-356).
For experiment [2], the target named is RELA (p65) subunit of heterodimer;p52 subunit (Homo sapiens;Homo sapiens, UniProt Q04206;Q00653 1-307;4-332).
Another experiment has as its target T2, RELB subunit;p52 subunit (Homo sapiens;Homo sapiens, UniProt Q01201;Q00653 120-401;4-332).
T2 sequence 1: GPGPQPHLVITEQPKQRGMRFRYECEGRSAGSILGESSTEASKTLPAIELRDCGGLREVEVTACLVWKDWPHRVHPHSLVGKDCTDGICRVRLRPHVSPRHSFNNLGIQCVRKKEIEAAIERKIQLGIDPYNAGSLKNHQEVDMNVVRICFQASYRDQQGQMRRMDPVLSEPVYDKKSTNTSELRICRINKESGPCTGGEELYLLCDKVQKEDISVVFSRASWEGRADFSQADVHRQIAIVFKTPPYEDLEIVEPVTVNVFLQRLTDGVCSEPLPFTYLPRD
T2 sequence 2: T1 sequence

Experiment [3] concerns the target C-Rel subunit;p50 subunit (Homo sapiens;Homo sapiens, UniProt Q04864;P19838 1-285;7-356).
Experiment [4] has as its target T3, C-Rel subunit;p52 subunit (Homo sapiens;Homo sapiens, UniProt Q04864;Q00653 1-285;4-332).
T3 sequence 1: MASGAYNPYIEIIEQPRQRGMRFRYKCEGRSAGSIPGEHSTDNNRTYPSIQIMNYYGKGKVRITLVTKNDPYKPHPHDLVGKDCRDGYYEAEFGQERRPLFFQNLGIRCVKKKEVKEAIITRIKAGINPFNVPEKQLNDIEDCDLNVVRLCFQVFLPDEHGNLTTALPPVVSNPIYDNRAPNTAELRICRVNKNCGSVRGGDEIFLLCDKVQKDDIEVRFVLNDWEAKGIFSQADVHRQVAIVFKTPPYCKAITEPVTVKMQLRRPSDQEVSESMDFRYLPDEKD
T3 sequence 2: T1 sequence

Sequence of p50p50 homodimer (P19838 7-356): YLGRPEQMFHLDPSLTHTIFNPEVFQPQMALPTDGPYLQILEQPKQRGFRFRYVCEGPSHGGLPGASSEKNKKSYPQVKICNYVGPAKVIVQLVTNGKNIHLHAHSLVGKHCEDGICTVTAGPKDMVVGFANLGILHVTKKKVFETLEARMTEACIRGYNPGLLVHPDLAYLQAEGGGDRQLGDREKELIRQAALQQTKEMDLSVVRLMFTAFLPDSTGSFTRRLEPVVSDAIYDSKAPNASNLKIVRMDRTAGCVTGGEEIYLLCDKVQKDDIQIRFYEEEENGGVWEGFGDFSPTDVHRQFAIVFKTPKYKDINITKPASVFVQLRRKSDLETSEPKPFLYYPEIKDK
Sequence of RELA (p65) subunit of heterodimer;p50 subunit (Q04206 1-307, chain 1 of 2): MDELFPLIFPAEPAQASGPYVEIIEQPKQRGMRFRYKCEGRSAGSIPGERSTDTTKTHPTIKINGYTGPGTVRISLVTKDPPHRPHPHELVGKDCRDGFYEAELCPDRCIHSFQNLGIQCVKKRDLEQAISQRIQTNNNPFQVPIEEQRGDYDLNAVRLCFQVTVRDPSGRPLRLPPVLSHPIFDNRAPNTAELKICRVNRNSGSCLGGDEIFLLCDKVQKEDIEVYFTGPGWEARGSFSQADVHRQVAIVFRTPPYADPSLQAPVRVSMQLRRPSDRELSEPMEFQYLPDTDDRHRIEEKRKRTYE
Sequence of RELA (p65) subunit of heterodimer;p50 subunit (P19838 7-356, chain 2 of 2): as the sequence (P19838 7-356) above
Sequence of RELARELA (p65 homodimer) (Q04206 1-307): as the sequence (Q04206 1-307, chain 1 of 2) above

As to AAAGAAGTCCT, the binding signal was -0.118 z-score with RELARELA (p65 homodimer); -0.972 z-score with p50p50 homodimer; -0.456 z-score in the experiment with p52p52 homodimer; -0.815 z-score in experiment [1]; -0.873 z-score in experiment [2]; -0.926 z-score with RELB subunit;p50 subunit. In addition, the binding signal with RELB subunit;p52 subunit is -0.875 z-score; in [3], -0.558 z-score; in [4] it was -0.645 z-score.

For AGGTACATCCT, the binding signal with RELARELA (p65 homodimer) is -0.603 z-score; with p50p50 homodimer, -0.00392 z-score; with p52p52 homodimer, 0.047 z-score; in experiment [1], -0.495 z-score; in experiment [2] it was -0.249 z-score; with RELB subunit;p50 subunit, -0.147 z-score. In addition, the binding signal with RELB subunit;p52 subunit is -0.293 z-score; in experiment [3] it was -0.674 z-score; in experiment [4], -0.415 z-score.

CAAGACGCCCT: the binding signal is -0.812 z-score in the experiment with RELARELA (p65 homodimer); -2.01 z-score with p50p50 homodimer; -0.745 z-score in the experiment with p52p52 homodimer; -0.983 z-score in experiment [1]; -0.966 z-score in experiment [2]; -1.04 z-score with RELB subunit;p50 subunit. Further, the results for the binding signal (with RELB subunit;p52 subunit; in experiment [3]; in [4]) were -0.904 z-score, -1.34 z-score and -0.839 z-score, respectively.

For the sequence AAATAACCCCC, the binding signal in the experiment with RELARELA (p65 homodimer) is 0.321 z-score; in the experiment with p50p50 homodimer, 1.39 z-score; in the experiment with p52p52 homodimer it was 1.6 z-score; in experiment [1], 1.69 z-score; in [2], 1.48 z-score; with RELB subunit;p50 subunit, 1.69 z-score. Also, the values for the binding signal (in the experiment with RELB subunit;p52 subunit; in experiment [3]; in [4]) were 1.68 z-score, 1.32 z-score and 1.39 z-score, respectively.

Take CAAGGGGTCCT: the binding signal was -0.5 z-score in the experiment with RELARELA (p65 homodimer); -0.988 z-score with p50p50 homodimer; -0.106 z-score with p52p52 homodimer; -1.06 z-score in [1]; -0.546 z-score in experiment [2]; -0.595 z-score with RELB subunit;p50 subunit. Further, the binding signal is -0.354 z-score with RELB subunit;p52 subunit, -0.859 z-score in experiment [3] and -0.486 z-score in experiment [4].

AGAGTATTCCC: the binding signal in the experiment with RELARELA (p65 homodimer) was determined as 1.05 z-score; with p50p50 homodimer it was 0.224 z-score; in the experiment with p52p52 homodimer it was 0.305 z-score; in experiment [1], 0.534 z-score; in experiment [2], 0.292 z-score; in the experiment with RELB subunit;p50 subunit, 0.0188 z-score. For the same sequence, the binding signal amounted to 0.0238 z-score with RELB subunit;p52 subunit, 0.73 z-score in experiment [3] and 0.396 z-score in experiment [4].

For the sequence AAAAACCTCCC, the binding signal with RELARELA (p65 homodimer) is 0.0581 z-score; with p50p50 homodimer it was 0.2 z-score; with p52p52 homodimer, -0.135 z-score; in [1] it was 0.166 z-score; in [2], -0.13 z-score; in the experiment with RELB subunit;p50 subunit it was 0.0831 z-score. Moreover, the binding signal in the experiment with RELB subunit;p52 subunit was determined as 0.117 z-score; in experiment [3], 0.28 z-score; in experiment [4], 0.0846 z-score.

For the sequence AAGTTATCCCC, the binding signal was 0.516 z-score with RELARELA (p65 homodimer); 1.08 z-score with p50p50 homodimer; 0.864 z-score in the experiment with p52p52 homodimer; 0.995 z-score in [1]; 0.69 z-score in [2]; 1.26 z-score with RELB subunit;p50 subunit. Moreover, the binding signal with RELB subunit;p52 subunit was found to be 1.11 z-score; in experiment [3] it was 1.16 z-score; in experiment [4], 0.506 z-score.

CGATATTTCCT: the binding signal was 0.574 z-score in the experiment with RELARELA (p65 homodimer); -0.558 z-score in the experiment with p50p50 homodimer; -0.405 z-score with p52p52 homodimer; -0.302 z-score in experiment [1]; -0.495 z-score in experiment [2]; -0.725 z-score with RELB subunit;p50 subunit. For the same sequence, the binding signal with RELB subunit;p52 subunit is -0.422 z-score; in [3], -0.166 z-score; in experiment [4] it was -0.154 z-score.

On to GGGGGCCTCCC, for which the binding signal with RELARELA (p65 homodimer) was 0.3 z-score; with p50p50 homodimer, 0.557 z-score; with p52p52 homodimer it was 2.41 z-score; in experiment [1], 1.24 z-score; in experiment [2] it was 1.91 z-score; with RELB subunit;p50 subunit it was 1.21 z-score. Also, the binding signal with RELB subunit;p52 subunit is 1.09 z-score; in experiment [3] it was 1 z-score; in [4], 1.46 z-score.

As for AGATTTATCCC, the binding signal is -0.076 z-score in the experiment with RELARELA (p65 homodimer); -0.338 z-score with p50p50 homodimer; -0.0792 z-score in the experiment with p52p52 homodimer; -0.321 z-score in experiment [1]; -0.11 z-score in [2]; -0.291 z-score with RELB subunit;p50 subunit. The binding signal was -0.135 z-score with RELB subunit;p52 subunit, 0.062 z-score in [3] and -0.0889 z-score in [4].

Take GGGGGCGCCCT: the binding signal came out at 0.992 z-score with RELARELA (p65 homodimer); 0.922 z-score with p50p50 homodimer; 1.68 z-score with p52p52 homodimer; 1.43 z-score in experiment [1]; 1.58 z-score in experiment [2]; 1.12 z-score with RELB subunit;p50 subunit. In addition, the binding signal came out at 1.33 z-score in the experiment with RELB subunit;p52 subunit, 0.776 z-score in experiment [3] and 1.34 z-score in [4].

For GAGGGTTCCCT, the binding signal with RELARELA (p65 homodimer) was -0.44 z-score; in the experiment with p50p50 homodimer, -0.133 z-score; with p52p52 homodimer, -0.121 z-score; in [1], -0.238 z-score; in experiment [2], -0.0267 z-score; with RELB subunit;p50 subunit it was -0.011 z-score. The binding signal with RELB subunit;p52 subunit is 0.0453 z-score; in [3] it was -0.173 z-score; in experiment [4], -0.0776 z-score.

For the sequence AAGTGGGTCCC, the binding signal with RELARELA (p65 homodimer) is -0.651 z-score; with p50p50 homodimer, -0.324 z-score; with p52p52 homodimer, -0.0356 z-score; in experiment [1] it was -0.468 z-score; in experiment [2], -0.433 z-score; in the experiment with RELB subunit;p50 subunit it was -0.00499 z-score. Also, the binding signal with RELB subunit;p52 subunit is -0.124 z-score; in experiment [3], -0.493 z-score; in experiment [4] it was -0.609 z-score.

Consider CGAGGCTTCCT, for which the binding signal with RELARELA (p65 homodimer) is -0.994 z-score; with p50p50 homodimer, -2.47 z-score; with p52p52 homodimer, -0.827 z-score; in experiment [1], -1.09 z-score; in experiment [2] it was -1.19 z-score; in the experiment with RELB subunit;p50 subunit it was -1.31 z-score. Besides, the binding signal was -1.05 z-score with RELB subunit;p52 subunit, -1.49 z-score in experiment [3] and -1.05 z-score in experiment [4].
